Assays:
[1] = target: 5'-AMP-activated protein kinase catalytic subunit alpha-2 (Homo sapiens) (UniProt P54646); conditions: at 1 µM
[2] = target: T1, NUAK family SNF1-like kinase 1 (Homo sapiens) (UniProt O60285); conditions: at 0.1 µM
T1 sequence (whole entry): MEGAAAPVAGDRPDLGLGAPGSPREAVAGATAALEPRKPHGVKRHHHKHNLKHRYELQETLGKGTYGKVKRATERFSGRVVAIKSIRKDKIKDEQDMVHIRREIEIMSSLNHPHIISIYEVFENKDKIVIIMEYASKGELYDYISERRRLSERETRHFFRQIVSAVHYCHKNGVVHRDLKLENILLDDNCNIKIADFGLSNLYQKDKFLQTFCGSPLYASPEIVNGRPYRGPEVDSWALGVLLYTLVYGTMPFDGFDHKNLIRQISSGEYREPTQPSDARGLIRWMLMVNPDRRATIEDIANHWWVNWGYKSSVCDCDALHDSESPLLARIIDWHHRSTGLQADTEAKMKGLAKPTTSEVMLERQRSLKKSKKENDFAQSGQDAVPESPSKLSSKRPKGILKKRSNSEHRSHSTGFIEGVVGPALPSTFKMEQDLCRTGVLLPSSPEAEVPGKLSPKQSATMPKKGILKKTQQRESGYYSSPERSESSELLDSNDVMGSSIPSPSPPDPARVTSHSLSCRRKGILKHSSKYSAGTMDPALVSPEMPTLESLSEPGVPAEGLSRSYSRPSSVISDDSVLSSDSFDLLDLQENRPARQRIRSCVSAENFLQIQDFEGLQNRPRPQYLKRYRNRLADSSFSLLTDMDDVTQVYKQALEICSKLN

[3] = target: T1, NUAK family SNF1-like kinase 1 (Homo sapiens); conditions: at 1 µM
[4] = target: T2, Serine/threonine-protein kinase BRSK1 (Homo sapiens) (UniProt Q8TDC3); conditions: at 0.1 µM
T2 sequence (whole entry): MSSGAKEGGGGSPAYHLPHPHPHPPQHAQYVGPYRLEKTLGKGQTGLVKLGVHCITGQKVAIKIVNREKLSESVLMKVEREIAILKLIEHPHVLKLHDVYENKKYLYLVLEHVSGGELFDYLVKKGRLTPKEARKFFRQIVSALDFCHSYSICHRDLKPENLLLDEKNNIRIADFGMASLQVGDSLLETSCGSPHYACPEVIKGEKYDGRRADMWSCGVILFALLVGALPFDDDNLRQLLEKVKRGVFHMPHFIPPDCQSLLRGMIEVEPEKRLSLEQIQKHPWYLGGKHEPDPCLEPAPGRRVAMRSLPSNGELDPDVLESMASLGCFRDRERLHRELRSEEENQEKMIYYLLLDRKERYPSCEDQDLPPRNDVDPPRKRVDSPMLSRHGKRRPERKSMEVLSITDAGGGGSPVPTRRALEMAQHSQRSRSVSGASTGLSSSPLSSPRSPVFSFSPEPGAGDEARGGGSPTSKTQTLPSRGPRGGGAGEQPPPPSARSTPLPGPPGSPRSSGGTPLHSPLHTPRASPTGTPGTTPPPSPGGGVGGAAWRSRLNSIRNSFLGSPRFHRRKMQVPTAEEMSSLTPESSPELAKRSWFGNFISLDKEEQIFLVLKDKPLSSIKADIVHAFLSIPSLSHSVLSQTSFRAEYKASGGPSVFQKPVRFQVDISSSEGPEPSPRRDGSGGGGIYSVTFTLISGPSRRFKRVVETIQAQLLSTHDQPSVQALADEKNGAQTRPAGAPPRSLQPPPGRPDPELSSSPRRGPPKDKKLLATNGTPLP

[5] = target: T2, Serine/threonine-protein kinase BRSK1 (Homo sapiens); conditions: at 1 µM
[6] = target: T3, Serine/threonine-protein kinase BRSK2 (Homo sapiens) (UniProt Q8IWQ3); conditions: at 0.1 µM
T3 sequence (whole entry): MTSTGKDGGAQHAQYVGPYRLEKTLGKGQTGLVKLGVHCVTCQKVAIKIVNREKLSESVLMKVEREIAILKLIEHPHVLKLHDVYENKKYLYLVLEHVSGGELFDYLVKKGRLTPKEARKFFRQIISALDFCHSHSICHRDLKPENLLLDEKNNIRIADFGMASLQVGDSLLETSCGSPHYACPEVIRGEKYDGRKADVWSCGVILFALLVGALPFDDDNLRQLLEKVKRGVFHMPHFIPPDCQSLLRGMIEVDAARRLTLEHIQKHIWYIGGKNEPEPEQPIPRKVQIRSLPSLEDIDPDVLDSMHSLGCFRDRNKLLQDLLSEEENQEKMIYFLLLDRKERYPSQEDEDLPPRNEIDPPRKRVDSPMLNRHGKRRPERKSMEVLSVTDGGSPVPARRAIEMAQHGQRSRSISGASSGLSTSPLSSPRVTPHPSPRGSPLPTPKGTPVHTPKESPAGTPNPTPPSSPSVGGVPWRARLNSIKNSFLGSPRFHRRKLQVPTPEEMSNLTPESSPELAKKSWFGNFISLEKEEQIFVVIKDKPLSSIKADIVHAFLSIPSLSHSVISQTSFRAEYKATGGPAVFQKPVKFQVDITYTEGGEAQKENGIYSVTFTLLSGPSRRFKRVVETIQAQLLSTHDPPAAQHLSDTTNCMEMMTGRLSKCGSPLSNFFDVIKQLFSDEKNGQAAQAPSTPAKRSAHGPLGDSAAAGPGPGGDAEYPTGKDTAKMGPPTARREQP

[7] = target: T3, Serine/threonine-protein kinase BRSK2 (Homo sapiens); conditions: at 1 µM
[8] = target: Calcium/calmodulin-dependent protein kinase type 1D (Homo sapiens) (UniProt Q8IU85); conditions: at 0.1 µM
Sequence of Calcium/calmodulin-dependent protein kinase type 1D (Homo sapiens) (Q8IU85 whole entry, looked up): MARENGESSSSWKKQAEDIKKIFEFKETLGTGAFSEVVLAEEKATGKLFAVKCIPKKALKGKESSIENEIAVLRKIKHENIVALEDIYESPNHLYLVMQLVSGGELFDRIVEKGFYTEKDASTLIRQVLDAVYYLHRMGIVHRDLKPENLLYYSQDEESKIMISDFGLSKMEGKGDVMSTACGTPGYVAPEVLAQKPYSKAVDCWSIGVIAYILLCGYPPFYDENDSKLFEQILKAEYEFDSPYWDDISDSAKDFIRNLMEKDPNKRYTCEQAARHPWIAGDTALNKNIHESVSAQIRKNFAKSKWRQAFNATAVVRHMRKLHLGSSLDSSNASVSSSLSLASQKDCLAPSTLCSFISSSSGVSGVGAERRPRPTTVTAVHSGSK

[9] = target: Calcium/calmodulin-dependent protein kinase type 1D (Homo sapiens) (UniProt Q8IU85); conditions: at 1 µM
[10] = target: Calcium/calmodulin-dependent protein kinase type II subunit alpha (Homo sapiens) (UniProt Q9UQM7); conditions: at 0.1 µM
Sequence of Calcium/calmodulin-dependent protein kinase type II subunit alpha (Homo sapiens) (Q9UQM7 whole entry): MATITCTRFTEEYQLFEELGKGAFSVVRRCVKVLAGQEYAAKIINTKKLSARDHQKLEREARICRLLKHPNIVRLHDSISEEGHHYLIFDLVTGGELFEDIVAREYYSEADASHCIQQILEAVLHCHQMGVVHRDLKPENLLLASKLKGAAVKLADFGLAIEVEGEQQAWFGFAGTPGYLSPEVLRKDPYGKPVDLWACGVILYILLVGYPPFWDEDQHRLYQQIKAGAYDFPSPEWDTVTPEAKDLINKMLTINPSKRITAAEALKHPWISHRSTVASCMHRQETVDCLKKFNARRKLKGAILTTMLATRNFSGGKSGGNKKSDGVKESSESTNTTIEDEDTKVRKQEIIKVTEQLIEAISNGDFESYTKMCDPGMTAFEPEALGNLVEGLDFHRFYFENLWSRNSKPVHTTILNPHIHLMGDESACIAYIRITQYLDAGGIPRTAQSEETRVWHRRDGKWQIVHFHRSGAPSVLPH

[11] = target: Calcium/calmodulin-dependent protein kinase type II subunit alpha (Homo sapiens) (UniProt Q9UQM7); conditions: at 1 µM
[12] = target: Calcium/calmodulin-dependent protein kinase type II subunit delta (Homo sapiens) (UniProt Q13557); conditions: at 0.1 µM
Sequence of Calcium/calmodulin-dependent protein kinase type II subunit delta (Homo sapiens) (Q13557 whole entry): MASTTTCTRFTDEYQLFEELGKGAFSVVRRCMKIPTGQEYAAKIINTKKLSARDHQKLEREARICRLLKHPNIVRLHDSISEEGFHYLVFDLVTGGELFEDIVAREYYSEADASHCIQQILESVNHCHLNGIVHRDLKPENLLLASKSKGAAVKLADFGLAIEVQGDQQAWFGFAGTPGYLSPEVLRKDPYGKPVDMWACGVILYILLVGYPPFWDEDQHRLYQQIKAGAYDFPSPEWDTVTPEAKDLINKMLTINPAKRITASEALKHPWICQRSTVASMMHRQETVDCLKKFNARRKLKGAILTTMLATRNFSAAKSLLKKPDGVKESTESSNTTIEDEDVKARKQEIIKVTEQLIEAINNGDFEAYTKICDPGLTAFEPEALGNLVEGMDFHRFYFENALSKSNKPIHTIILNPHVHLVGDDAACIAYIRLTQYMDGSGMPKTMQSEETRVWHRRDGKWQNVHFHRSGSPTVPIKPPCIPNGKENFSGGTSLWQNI

[13] = target: Calcium/calmodulin-dependent protein kinase type II subunit delta (Homo sapiens) (UniProt Q13557); conditions: at 1 µM
[14] = target: T4, Calcium/calmodulin-dependent protein kinase type IV (Homo sapiens) (UniProt Q16566); conditions: at 0.1 µM
T4 sequence (whole entry): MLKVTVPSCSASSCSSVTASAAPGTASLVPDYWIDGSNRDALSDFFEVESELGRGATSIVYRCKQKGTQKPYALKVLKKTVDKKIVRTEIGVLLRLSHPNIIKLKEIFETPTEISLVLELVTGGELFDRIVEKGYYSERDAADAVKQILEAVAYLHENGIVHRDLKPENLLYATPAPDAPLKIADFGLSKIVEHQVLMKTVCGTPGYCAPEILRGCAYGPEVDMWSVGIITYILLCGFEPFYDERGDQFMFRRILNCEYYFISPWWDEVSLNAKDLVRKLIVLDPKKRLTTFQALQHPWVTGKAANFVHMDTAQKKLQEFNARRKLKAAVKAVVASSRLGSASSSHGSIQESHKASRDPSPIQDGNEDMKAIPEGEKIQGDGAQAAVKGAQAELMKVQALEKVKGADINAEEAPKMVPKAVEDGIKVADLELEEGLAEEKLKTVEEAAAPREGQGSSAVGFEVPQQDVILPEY

[15] = target: T4, Calcium/calmodulin-dependent protein kinase type IV (Homo sapiens); conditions: at 1 µM
[16] = target: T5, Serine/threonine-protein kinase Chk1 (Homo sapiens) (UniProt O14757); conditions: at 0.1 µM
T5 sequence (whole entry): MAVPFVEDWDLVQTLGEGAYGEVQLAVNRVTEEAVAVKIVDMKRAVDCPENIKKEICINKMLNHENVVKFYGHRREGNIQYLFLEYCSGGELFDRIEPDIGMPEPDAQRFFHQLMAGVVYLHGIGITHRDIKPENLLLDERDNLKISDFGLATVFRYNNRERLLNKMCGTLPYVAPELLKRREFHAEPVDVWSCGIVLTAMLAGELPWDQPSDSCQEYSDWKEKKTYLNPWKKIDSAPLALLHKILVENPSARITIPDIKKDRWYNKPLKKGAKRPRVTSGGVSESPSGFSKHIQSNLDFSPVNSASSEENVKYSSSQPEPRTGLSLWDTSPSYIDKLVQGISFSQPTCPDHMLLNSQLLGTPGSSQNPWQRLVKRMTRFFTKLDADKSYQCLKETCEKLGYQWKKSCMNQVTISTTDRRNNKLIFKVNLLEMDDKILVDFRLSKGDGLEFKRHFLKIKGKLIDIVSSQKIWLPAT

[17] = target: T5, Serine/threonine-protein kinase Chk1 (Homo sapiens); conditions: at 1 µM
[18] = target: Serine/threonine-protein kinase Chk2 (Homo sapiens) (UniProt O96017); conditions: at 0.1 µM
Sequence of Serine/threonine-protein kinase Chk2 (Homo sapiens) (O96017 whole entry): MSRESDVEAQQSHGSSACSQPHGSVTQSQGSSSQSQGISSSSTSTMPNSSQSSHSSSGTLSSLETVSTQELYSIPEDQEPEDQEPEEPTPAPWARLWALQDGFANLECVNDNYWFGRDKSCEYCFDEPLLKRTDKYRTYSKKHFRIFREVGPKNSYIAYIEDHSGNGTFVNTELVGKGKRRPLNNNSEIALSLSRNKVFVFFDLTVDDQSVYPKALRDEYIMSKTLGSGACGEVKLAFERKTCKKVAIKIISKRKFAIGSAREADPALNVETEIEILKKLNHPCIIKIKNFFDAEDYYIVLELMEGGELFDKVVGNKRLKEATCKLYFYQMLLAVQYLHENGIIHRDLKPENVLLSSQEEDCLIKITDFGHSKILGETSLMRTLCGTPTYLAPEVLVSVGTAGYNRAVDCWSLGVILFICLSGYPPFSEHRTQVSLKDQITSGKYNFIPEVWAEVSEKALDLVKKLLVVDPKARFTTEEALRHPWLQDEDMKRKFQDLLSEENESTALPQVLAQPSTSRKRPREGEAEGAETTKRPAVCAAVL

[19] = target: Serine/threonine-protein kinase Chk2 (Homo sapiens) (UniProt O96017); conditions: at 1 µM
[20] = target: Death-associated protein kinase 1 (Homo sapiens) (UniProt P53355); conditions: at 0.1 µM;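 note: reported figure is the mean inhibition of DAPK1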
Sequence of Death-associated protein kinase 1 (Homo sapiens) (P53355 whole entry, looked up): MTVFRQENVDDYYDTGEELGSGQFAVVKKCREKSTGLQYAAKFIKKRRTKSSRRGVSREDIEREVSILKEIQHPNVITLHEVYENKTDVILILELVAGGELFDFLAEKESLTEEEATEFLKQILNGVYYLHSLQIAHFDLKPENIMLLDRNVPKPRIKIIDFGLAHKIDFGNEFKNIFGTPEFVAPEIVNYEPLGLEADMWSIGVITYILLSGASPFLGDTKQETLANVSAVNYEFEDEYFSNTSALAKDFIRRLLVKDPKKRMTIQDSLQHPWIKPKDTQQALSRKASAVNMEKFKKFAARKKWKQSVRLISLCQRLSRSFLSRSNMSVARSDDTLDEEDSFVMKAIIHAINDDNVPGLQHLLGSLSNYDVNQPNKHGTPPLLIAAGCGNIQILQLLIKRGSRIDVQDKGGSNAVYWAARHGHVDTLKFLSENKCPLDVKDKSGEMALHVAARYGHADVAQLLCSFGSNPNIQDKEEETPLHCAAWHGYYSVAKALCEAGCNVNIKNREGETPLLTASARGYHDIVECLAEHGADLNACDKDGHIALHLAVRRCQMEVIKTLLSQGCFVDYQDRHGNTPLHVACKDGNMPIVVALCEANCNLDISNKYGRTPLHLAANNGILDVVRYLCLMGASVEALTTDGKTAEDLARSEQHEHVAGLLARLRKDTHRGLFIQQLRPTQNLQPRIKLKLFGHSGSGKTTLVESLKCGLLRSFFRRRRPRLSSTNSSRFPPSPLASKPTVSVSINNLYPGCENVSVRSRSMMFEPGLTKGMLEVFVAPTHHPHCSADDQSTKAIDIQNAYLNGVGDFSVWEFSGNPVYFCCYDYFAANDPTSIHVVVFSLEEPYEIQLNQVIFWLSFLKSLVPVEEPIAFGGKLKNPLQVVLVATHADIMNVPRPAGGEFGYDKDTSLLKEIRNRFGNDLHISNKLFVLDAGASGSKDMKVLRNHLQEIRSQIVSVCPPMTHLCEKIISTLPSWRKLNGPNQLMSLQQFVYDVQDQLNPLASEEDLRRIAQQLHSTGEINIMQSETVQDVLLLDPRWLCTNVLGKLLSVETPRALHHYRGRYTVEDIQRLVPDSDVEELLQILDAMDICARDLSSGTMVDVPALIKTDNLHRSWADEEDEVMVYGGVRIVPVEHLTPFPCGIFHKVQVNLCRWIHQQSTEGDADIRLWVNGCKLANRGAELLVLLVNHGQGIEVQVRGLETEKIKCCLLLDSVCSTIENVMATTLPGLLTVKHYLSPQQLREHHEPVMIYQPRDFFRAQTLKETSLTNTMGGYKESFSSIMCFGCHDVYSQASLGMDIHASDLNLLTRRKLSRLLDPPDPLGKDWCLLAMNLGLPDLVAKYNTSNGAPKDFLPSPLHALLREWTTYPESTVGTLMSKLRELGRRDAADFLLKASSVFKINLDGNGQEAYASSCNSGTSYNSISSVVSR

Sequence of 5'-AMP-activated protein kinase catalytic subunit alpha-2 (Homo sapiens) (P54646 whole entry, looked up): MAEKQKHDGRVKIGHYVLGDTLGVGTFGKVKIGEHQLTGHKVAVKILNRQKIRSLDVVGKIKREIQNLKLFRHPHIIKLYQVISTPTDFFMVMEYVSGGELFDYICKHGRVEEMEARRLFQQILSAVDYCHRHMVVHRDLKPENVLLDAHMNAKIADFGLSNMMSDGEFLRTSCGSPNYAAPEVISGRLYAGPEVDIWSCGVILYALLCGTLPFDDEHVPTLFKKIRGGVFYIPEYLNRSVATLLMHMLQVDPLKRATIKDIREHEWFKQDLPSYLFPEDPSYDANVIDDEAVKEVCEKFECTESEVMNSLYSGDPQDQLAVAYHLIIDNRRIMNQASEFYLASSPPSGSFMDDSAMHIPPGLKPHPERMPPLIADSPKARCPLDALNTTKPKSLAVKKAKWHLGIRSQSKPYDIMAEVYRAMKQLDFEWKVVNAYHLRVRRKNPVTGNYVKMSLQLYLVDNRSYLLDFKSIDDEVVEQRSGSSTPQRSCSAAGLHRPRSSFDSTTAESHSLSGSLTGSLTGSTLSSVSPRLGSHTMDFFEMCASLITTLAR

SMILES | inhibition [1] [%] | inhibition [2] [%] | inhibition [3] [%] | inhibition [4] [%] | inhibition [5] [%] | inhibition [6] [%] | inhibition [7] [%] | inhibition [8] [%] | inhibition [9] [%] | inhibition [10] [%] | inhibition [11] [%] | inhibition [12] [%] | inhibition [13] [%] | inhibition [14] [%] | inhibition [15] [%] | inhibition [16] [%] | inhibition [17] [%] | inhibition [18] [%] | inhibition [19] [%] | inhibition [20] [%]
COC(=O)Nc1nc2cc(Oc3cccc(NC(=O)Nc4cc(C(F)(F)F)ccc4F)c3)ccc2[nH]1 | 3.68 | 0.14 | -3.14 | 1.74 | 1.87 | 1.38 | 2.1 | 0.54 | 4.96 | 0.56 | 0.78 | 0.53 | 0.94 | 1.37 | 0.22 | -2.61 | -1.51 | -0.85 | 0.45 | 0.43
CCCN1CCC=C(c2ccc(Nc3nc(Nc4ccccc4C(N)=O)c4cc[nH]c4n3)c(C)c2)C1 | 14.5 | 48.4 | 69.8 | 3.51 | 4.05 | 2.36 | 6.53 | 1.21 | 12.8 | 3.75 | 8.19 | 5.36 | 20.6 | -0.28 | 9.19 | 1.09 | 8.05 | 13.1 | 51.3 | 6.81
COc1ccccc1Nc1ncc(-c2ccccc2)o1 | 4.09 | -0.18 | -4.21 | -0.58 | 3.87 | 2.96 | 4.49 | -0.11 | -0.14 | 3.16 | 0.2 | 3.81 | 4.92 | 0.89 | -8.72 | -2.97 | -2.91 | -2.63 | -3.53 | -1.69
CC(C)=Cc1cccc2c1/C(=N/Nc1ccc(S(N)(=O)=O)cc1)C(=O)N2 | 40.2 | 80.3 | 87.3 | 7.32 | 45 | 14.6 | 58.2 | 0.31 | 1.3 | 2.92 | 6.48 | 2.83 | 11.3 | -1.55 | -0.74 | 6.35 | 10.3 | 5.36 | 9.14 | 9.26
COc1ccc(COc2ccc(Cc3cnc(N)nc3N)cc2OC)cc1 | 2.37 | 3.64 | 3.71 | 4.29 | 3.19 | 2.82 | 2.49 | 3.83 | 5.51 | 3.64 | 5.8 | 2.39 | 2.5 | 1.77 | 3.54 | 5.47 | 7.23 | 5.87 | 4.77 | 8.9
Fc1cccc(COc2ccc(Nc3ncnc4cc(-c5ccc[nH]5)sc34)cc2Cl)c1 | 3.27 | 2.43 | 6.42 | 0.67 | 1.16 | 0.79 | 4.01 | 1.56 | 1.16 | 0.3 | 0.84 | 1.12 | 2.72 | 1.44 | 1.44 | -0.13 | 3.63 | 0.71 | 3.96 | -1.32
